About 9,100 (2.5%) of roughly 360,000 compounds were called active. About 4% were inconclusive and are not listed. This is one part of a sample in which actives are shown more often than they occur. Cut-off read from the data, not from the text of the source: active = max response below about -50%; inconclusive = no clear call, values can overlap the other calls; inactive = above that.
What follows are molecules tested against D(3) dopamine receptor (Homo sapiens) (UniProt P35462) (assay: qHTS of D3 Dopamine Receptor Antagonist: qHTS). Conditions: D3R cells, DiscoveRx beta-arrestin luminescence, antagonist mode; active compounds read low.
Sequence of D(3) dopamine receptor (Homo sapiens) (P35462 whole entry, looked up): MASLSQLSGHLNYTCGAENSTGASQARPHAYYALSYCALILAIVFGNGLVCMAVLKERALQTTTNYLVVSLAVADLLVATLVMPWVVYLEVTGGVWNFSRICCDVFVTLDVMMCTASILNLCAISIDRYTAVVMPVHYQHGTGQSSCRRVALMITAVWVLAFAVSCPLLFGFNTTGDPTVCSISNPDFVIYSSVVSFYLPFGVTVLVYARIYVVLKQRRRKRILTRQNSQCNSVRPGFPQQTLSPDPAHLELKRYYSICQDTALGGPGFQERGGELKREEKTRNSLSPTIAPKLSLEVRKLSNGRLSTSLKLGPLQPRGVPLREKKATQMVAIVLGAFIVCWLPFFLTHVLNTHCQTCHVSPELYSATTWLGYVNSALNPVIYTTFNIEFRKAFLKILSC
Method in brief: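 Cells plated overnight at 1500 cells/well, then exposed to library compounds with dopamine controls for 90 minutes at 37 degrees C. DiscoveRx reagent added for 30–60 minutes at room temperature; luminescence read, quantitative HTS format.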
% is set by controls: 0 for no effect and ±100 for the full control effect.

| SMILES | max response, negative = inhibition |
| --- | --- |
| c1ccc(CCC2=NCCn3cccc32)cc1 | -55.5% (active) |
| C[C@H]1CN([C@@H](C)CO)C(=O)CCCn2nncc2CO[C@@H]1CN(C)S(=O)(=O)c1cccc(C#N)c1 | 12.3% (inactive) |
| Cc1c(NC(=O)c2coc(=O)c(Br)c2)c(=O)n(-c2ccccc2)n1C | -83.3% (active) |
| O=C1CCN(CCc2ccccc2)CCN1CCOc1ccccc1 | -8.76% (inactive) |
| CS(=O)(=O)c1cccc(-c2ccc3nncn3c2)c1 | -15.7% (inactive) |
| Cc1cccc(NC(=O)CCN2CC(C)CC(C)C2)c1 (stereo not given) | -1.96% (inactive) |
| COc1ccc2[nH]cc(CCN3C(=O)c4ccc(C(=O)O)cc4C3=O)c2c1 | 11.7% (inactive) |
| Cn1nnnc1SCC(=O)N1CCN(C(c2ccccc2)c2ccccc2)CC1 | 2.83% (inactive) |
| CCN(CC)S(=O)(=O)c1cc([N+](=O)[O-])ccc1NNC(=O)Nc1ccccc1 | -56.2% (active) |
| COc1ccccc1/C=C/C=N/NC(=O)CN1CCN(Cc2ccccc2)CC1 | -17.6% (inactive) |
| COc1cccc(C(NC(C)=O)c2nc(-c3ccccc3OC)cs2)c1 (stereo not given) | 0% (inactive) |
| CCN1CCN(C(=O)c2cc3cc4ccc(OC)cc4nc3s2)CC1 | -89.5% (active) |
| Oc1ccccc1CN1CCN(C(c2ccccc2)c2ccccc2)CC1 | -76.9% (active) |
| CCOc1cc(/C=N/Nc2cc(C)nc3ccc(C)cc23)ccc1O | 3.59% (inactive) |
| O=C1NC[C@H](Cc2ccc(O)cc2)N(C[C@@H]2CCCN2C[C@H](Cc2ccccc2)N2C[C@H](Cc3ccccc3)N(CC3CCCCC3)C(=O)C2=O)C1=O | 8.41% (inactive) |
| Cc1cccc(CN2CCN(C3CN(Cc4cn(Cc5ccccc5F)nn4)S(=O)(=O)C3)CC2)c1 (stereo not given) | 6.92% (inactive) |
| O=[N+]([O-])c1ccc(C(S(=O)(=O)Cc2ccccc2)S(=O)(=O)Cc2ccccc2)cc1 | -9.27% (inactive) |
| CSc1ncccc1C(=O)N1CCCC(Nc2ccc(F)c(F)c2)C1 (stereo not given) | 1.51% (inactive) |
| O=C(CN1CCOc2ccccc21)N1CCC(Cc2ccccc2)CC1 | 0% (inactive) |
| CCOC(=O)C1CCCN(C(=O)/C=C/c2ccc(OC)cc2)C1 (stereo not given) | -24.9% (inactive) |

| SMILES | max response, negative = inhibition |
| --- | --- |
| O=C(O)c1ccc(/C=C2\SC(=S)N(NC(=O)c3ccc(Br)cc3)C2=O)cc1 | -21.3% (inactive) |
| Cc1ccc(/C=N/NC(=O)C2=NNC(c3ccccc3)(c3ccccc3)C2)c(O)c1 | 15.1% (inactive) |
| CCOC(=O)[C@]12CCCC=C1N(Cc1ccc3c(c1)OCO3)C(=O)[C@H](CC(=O)NCc1cccs1)C2 | -6.39% (inactive) |
| O=C(NCCc1ccccc1)/C(=C\c1ccc([N+](=O)[O-])cc1)NC(=O)c1ccccc1 | 9% (inactive) |
| COc1ccccc1NC(=O)C1CCN(C(=O)c2ccc(C(C)(C)C)cc2)CC1 | -52% (active) |
| COc1ccc(C2OC(CCc3ccccc3)Cc3[nH]c(=S)[nH]c(=O)c32)cc1 (stereo not given) | 0% (inactive) |
| CC(CNC(=O)c1ccc(Br)o1)NC(=O)c1ccc(Br)o1 (stereo not given) | -72.7% (active) |
| Oc1c(CN2CCN(c3ccc(F)cc3)CC2)cc(Cl)c2cccnc12 | -59.7% (active) |
| CCOC(=O)C1CCN(C(=O)c2ccccc2N(C)S(=O)(=O)c2ccccc2)CC1 | -4.73% (inactive) |
| COc1ccc(C2CC(=O)NC(=O)C2)cc1 | -22.1% (inactive) |
| O=C(N1CCCCC1)N1CCN(C(=O)N2CCCCC2)CC1 | -20.6% (inactive) |
| CC(C)N=C1CCCC1C(=S)SSC(=S)C1CCCC1=NC(C)C (stereo not given) | -68.8% (active) |
| COc1cc(C(=O)NCC(c2ccco2)N2CCCC2)ccc1OCc1ccccc1 (stereo not given) | 4.86% (inactive) |
| Cc1nc2ccc(C(=O)N/N=C/c3ccc(O)cc3)cc2[nH]1 | -78.1% (active) |
| CCN(CC)C(=O)C1=C(C)N(Cc2ccc(OC)cc2)C(=O)C(CC(=O)NCCCCc2ccccc2)C1 (stereo not given) | 17.3% (inactive) |
| Cc1ccc(C(=O)NC2CCN(C(=O)N3CCOCC3)CC2)cc1 | 11.7% (inactive) |
| Cc1ccc(S(=O)(=O)NC(=O)N2CCCN(Cc3ccc(F)cc3)CC2)cc1 | -51.3% (active) |
| CC1CCN(CC(O)COc2ccc(C(=O)c3ccccc3)cc2)CC1 (stereo not given) | 0% (inactive) |
| c1ccc(CNCc2ccc(CNCc3ccccc3)cc2)cc1 | -21.6% (inactive) |
| O=C(COC(=O)c1cccc(Cl)c1Cl)NC1CCCCCC1 | -13.8% (inactive) |

| SMILES | max response, negative = inhibition |
| --- | --- |
| CCCCCCN1CCN(C2CN(Cc3cn(CCCCCC)nn3)S(=O)(=O)C2)CC1 (stereo not given) | -13.3% (inactive) |
| COC(=O)c1[nH]c2ccccc2c1NC(=O)CN1CCCc2ccccc21 | 9.03% (inactive) |
| Cn1c(CNC(=O)c2ccco2)nnc1SCC(=O)N1CCN(c2ccccc2)CC1 | 9.96% (inactive) |
| O=C(CO/N=C/c1ccccc1O)NNC(=O)c1ccccc1Cl | -53.5% (active) |
| COc1ccc(C(O)C(O)(C(=O)OC(C)C)c2ccc(C)cc2)cc1 (stereo not given) | -17.4% (inactive) |
| Cc1cccc(CN2CCN(C3CN(Cc4ccccc4)S(=O)(=O)C3)CC2)c1 (stereo not given) | -8.28% (inactive) |
| Cc1ccc(/C=N/NC(=O)COc2ccccc2-c2ccccc2)cc1 | 25.4% (inactive) |
| O=C(CSc1nc2[nH]ncc2c(=O)[nH]1)Nc1ccc(F)cc1 | 2.63% (inactive) |
| Cc1ccc(CNS(=O)(=O)CCNC(=O)c2ccccc2)cc1 | 18.2% (inactive) |
| CC(=O)N1CCN(CC(C)(C)NS(=O)(=O)c2ccc(C)cc2)CC1 | 0.902% (inactive) |
| CCOC(=O)[C@]12CCCC=C1N(Cc1ccc(Cl)cc1Cl)C(=O)[C@H](CC(=O)N1CCCCC1)C2 | -25.8% (inactive) |
| CCOC(=O)C1C(=O)NCC1c1ccccc1 (stereo not given) | -22.2% (inactive) |
| CCC(c1nnnn1-c1ccc2c(c1)OCCO2)N1CCN(c2ccc(C(F)(F)F)cn2)CC1 (stereo not given) | 4.77% (inactive) |
| O=C1Cc2ccccc2Sc2ccc(Cl)cc21 | -51% (active) |
| COc1ccc(NC(=O)CSc2nnnn2-c2cccc(OC)c2)cc1 | 26.1% (inactive) |
| CCCCC(=O)N(C)c1c(CC)nc2c(OCc3ccc(S(C)(=O)=O)cc3)cccn12 | 0% (inactive) |
| CC1(C(=O)NS(=O)(=O)c2ccc3ccccc3c2)CCN1C(=O)C1(c2ccc(Cl)cc2)CCC1 (stereo not given) | -21.3% (inactive) |
| CCN(CC)CCN(C)C(c1ccnc2ccccc12)c1nnnn1-c1ccc2c(c1)OCCO2 (stereo not given) | 0% (inactive) |
| COC(=O)C1(C(=O)OC)C[C@H](c2ccccc2)N(Cc2ccccc2OC)[C@@H]1c1ccccc1 | -25.4% (inactive) |
| Cc1c(C(=O)Nc2ccccc2Cl)oc2ccc(S(=O)(=O)N3CCC4(CC3)OCCO4)cc12 | 22.3% (inactive) |
